Results filed as inconclusive are left out. Activity calls are given as the source filed them. The call rests on the fitted dose curve; in most records, active means well fitted inhibition curve with a large enough effect; inconclusive means small, poorly fitted or top-dose-only effect; inactive means flat fitted curve, though single readings scatter.
Legend:
Test in all cases: qHTS profiling for inhibitors of Plasmodium falciparum proliferation (AID 504749); further: nearly all actives have a fitted effect of over 60% in size
CP252 = conditions: P. falciparum in erythrocytes, SYBR Green DNA, 72 h; series mostly up to 12.8 µM
How it was run: (§1)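 In a 72 h erythrocytic culture (37 C, humidified, 5% CO2) at 2.5% hematocrit and 0.3% starting parasitemia, compounds were tested; SYBR Green I in detergent lysis buffer stained parasite DNA overnight.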

CP256 = conditions: P. falciparum in erythrocytes, SYBR Green DNA, 72 h; series mostly up to 28.7 µM
How it was run: as §1

CP260 = conditions: P. falciparum in erythrocytes, SYBR Green DNA, 72 h; series mostly up to 28.7 µM
How it was run: as §1

CP262 = conditions: P. falciparum in erythrocytes, SYBR Green DNA, 72 h; series mostly up to 28.7 µM
How it was run: as §1

CP265 = conditions: P. falciparum in erythrocytes, SYBR Green DNA, 72 h; series mostly up to 12.8 µM
How it was run: as §1

CP266 = conditions: P. falciparum in erythrocytes, SYBR Green DNA, 72 h; series mostly up to 12.8 µM
How it was run: as §1

CP268 = conditions: P. falciparum in erythrocytes, SYBR Green DNA, 72 h; series mostly up to 28.7 µM
How it was run: as §1

CP269 = conditions: P. falciparum in erythrocytes, SYBR Green DNA, 72 h; series mostly up to 28.7 µM
How it was run: as §1

CP286 = conditions: P. falciparum in erythrocytes, SYBR Green DNA, 72 h; series mostly up to 28.7 µM
How it was run: as §1

CP291 = conditions: P. falciparum in erythrocytes, SYBR Green DNA, 72 h; series mostly up to 28.7 µM
How it was run: as §1

CP297 = conditions: P. falciparum in erythrocytes, SYBR Green DNA, 72 h; series mostly up to 28.7 µM
How it was run: as §1

CP305 = conditions: P. falciparum in erythrocytes, SYBR Green DNA, 72 h; series mostly up to 28.7 µM
How it was run: as §1

CP315 = conditions: P. falciparum in erythrocytes, SYBR Green DNA, 72 h; series mostly up to 28.7 µM
How it was run: as §1

CP325 = conditions: P. falciparum in erythrocytes, SYBR Green DNA, 72 h; series mostly up to 28.7 µM
How it was run: as §1

CP329 = conditions: P. falciparum in erythrocytes, SYBR Green DNA, 72 h; series mostly up to 28.7 µM
How it was run: as §1

CP335 = conditions: P. falciparum in erythrocytes, SYBR Green DNA, 72 h; series mostly up to 12.8 µM
How it was run: as §1

DIV14 = conditions: P. falciparum in erythrocytes, SYBR Green DNA, 72 h; series mostly up to 28.7 µM
How it was run: as §1

DIV17 = conditions: P. falciparum in erythrocytes, SYBR Green DNA, 72 h; series mostly up to 28.7 µM
How it was run: as §1

DIV30 = conditions: P. falciparum in erythrocytes, SYBR Green DNA, 72 h; series mostly up to 28.7 µM
How it was run: as §1

Dd2 = conditions: P. falciparum in erythrocytes, SYBR Green DNA, 72 h; series mostly up to 28.7 µM
How it was run: as §1

ECU = conditions: P. falciparum in erythrocytes, SYBR Green DNA, 72 h; series mostly up to 28.7 µM
How it was run: as §1

FAB9 = conditions: P. falciparum in erythrocytes, SYBR Green DNA, 72 h; series mostly up to 28.7 µM
How it was run: as §1

GB4 = conditions: P. falciparum in erythrocytes, SYBR Green DNA, 72 h; series mostly up to 28.7 µM
How it was run: as §1

HB3 = conditions: P. falciparum in erythrocytes, SYBR Green DNA, 72 h; series mostly up to 28.7 µM
How it was run: as §1

ICS = conditions: P. falciparum in erythrocytes, SYBR Green DNA, 72 h; series mostly up to 28.7 µM
How it was run: as §1

JCK = conditions: P. falciparum in erythrocytes, SYBR Green DNA, 72 h; series mostly up to 28.7 µM
How it was run: as §1

N140 = conditions: P. falciparum in erythrocytes, SYBR Green DNA, 72 h; series mostly up to 28.7 µM
How it was run: as §1

P93_24 = conditions: P. falciparum in erythrocytes, SYBR Green DNA, 72 h; series mostly up to 28.7 µM
How it was run: as §1

P94_40 = conditions: P. falciparum in erythrocytes, SYBR Green DNA, 72 h; series mostly up to 28.7 µM
How it was run: as §1

PAD = conditions: P. falciparum in erythrocytes, SYBR Green DNA, 72 h; series mostly up to 28.7 µM
How it was run: as §1

PC15 = conditions: P. falciparum in erythrocytes, SYBR Green DNA, 72 h; series mostly up to 28.7 µM
How it was run: as §1

PC26 = conditions: P. falciparum in erythrocytes, SYBR Green DNA, 72 h; series mostly up to 28.7 µM
How it was run: as §1

PC49 = conditions: P. falciparum in erythrocytes, SYBR Green DNA, 72 h; series mostly up to 28.7 µM
How it was run: as §1

SC27B = conditions: P. falciparum in erythrocytes, SYBR Green DNA, 72 h; series mostly up to 28.7 µM
How it was run: as §1

TAB113 = conditions: P. falciparum in erythrocytes, SYBR Green DNA, 72 h; series mostly up to 28.7 µM
How it was run: as §1

TAB165 = conditions: P. falciparum in erythrocytes, SYBR Green DNA, 72 h; series mostly up to 28.7 µM
How it was run: as §1

W2 = conditions: P. falciparum in erythrocytes, SYBR Green DNA, 72 h; series mostly up to 12.8 µM
How it was run: as §1

Measured: Potency

CNC(C)[C@@H](O)c1ccc(O)cc1 (some centres not stated)
inactive: CP252 | CP256 | CP260 | CP262 | CP265 | CP266 | CP268 | CP269 | CP286 | CP291 | CP297 | CP305 | CP315 | CP325 | CP329 | CP335 | DIV14 | DIV17 | DIV30 | Dd2 | ECU | FAB9 | GB4 | HB3 | ICS | JCK | N140 | P93_24 | P94_40 | PAD | PC15 | PC26 | PC49 | SC27B | TAB113 | TAB165 | W2

— PubChem BioAssay (NCATS)
